Drawing on PubChem BioAssay (NCATS), this text covers Potency for six compounds.

The nature of assay [1]: qHTS of pediatric cancer cell lines to identify multiple opportunities for drug repurposing: Primary screen for BT-37 cells (AID 1347094). The method in brief:
(§1)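 Luminescence from CellTiter-Glo served as readout of metabolically active cells after 48 h compound exposure. Titrations: MIPE 11-point, from 0.78 nM; NPC 8-point, from 0.59 nM (final). Concentration-response curves came straight from the primary screen.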
(qHTS replaces the single test concentration by a dilution series.)

Assay [2] is described as follows: qHTS of pediatric cancer cell lines to identify multiple opportunities for drug repurposing: Primary screen for NB-EBc1 cells (AID 1347095). The essentials:
as §1

Assay [3] is described as follows: qHTS of pediatric cancer cell lines to identify multiple opportunities for drug repurposing: Primary screen for U-2 OS cells (AID 1347096). Further: nearly all actives have a fitted effect of over 50% in size. The method in brief:
(§2)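 Viability after 48 h compound treatment at 37C, 500-1,000 cells/well, read as ATP luminescence with CellTiter-Glo. Primary screens used 11-point (MIPE, 0.78 nM-46 µM) or 8-point (NPC, 0.59 nM-46 µM) final concentrations; follow-up screens used 11-point dilutions.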

Assay [4] is described as follows: qHTS of pediatric cancer cell lines to identify multiple opportunities for drug repurposing: Primary screen for Saos-2 cells (AID 1347097). Further: nearly all actives have a fitted effect of over 40% in size. The method in brief:
as §1

A short description of assay [5]: qHTS of pediatric cancer cell lines to identify multiple opportunities for drug repurposing: Primary screen for SK-N-SH cells (AID 1347098). Further: nearly all actives have a fitted effect of over 65% in size. The essentials:
(§3)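 Cells (500-1,000/well) rested 5 h, then received compounds for 48 h; metabolically active cells were measured by CellTiter-Glo luminescence. Final concentrations spanned up to 46 µM (MIPE, 11-point) or 0.59 nM-46 µM (NPC, 8-point) in primary screens, 11-point in follow-ups.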

Assay [6] in a line: qHTS of pediatric cancer cell lines to identify multiple opportunities for drug repurposing: Primary screen for NB1643 cells (AID 1347099). Further: nearly all actives have a fitted effect of over 50% in size. The essentials:
as §1

A short description of assay [7]: qHTS of pediatric cancer cell lines to identify multiple opportunities for drug repurposing: Primary screen for LAN-5 cells (AID 1347100). The method in brief:
as §2

Assay [8] in a line: qHTS of pediatric cancer cell lines to identify multiple opportunities for drug repurposing: Primary screen for BT-12 cells (AID 1347101). Further: nearly all actives have a fitted effect of over 25% in size. The essentials: as §3
The nature of assay [9]: qHTS of pediatric cancer cell lines to identify multiple opportunities for drug repurposing: Primary screen for Rh18 cells (AID 1347102). Further: nearly all actives have a fitted effect of over 65% in size. The method in brief:
as §2

Assay [10] is described as follows: qHTS of pediatric cancer cell lines to identify multiple opportunities for drug repurposing: Primary screen for OHS-50 cells (AID 1347103). Further: nearly all actives have a fitted effect of over 40% in size. The method in brief:
as §3

Assay [11] in a line: qHTS of pediatric cancer cell lines to identify multiple opportunities for drug repurposing: Primary screen for RD cells (AID 1347104). Further: nearly all actives have a fitted effect of over 55% in size. The essentials: as §1
Assay [12] in a line: qHTS of pediatric cancer cell lines to identify multiple opportunities for drug repurposing: Primary screen for MG 63 (6-TG R) cells (AID 1347105). Further: nearly all actives have a fitted effect of over 50% in size. The essentials: as §1
A short description of assay [13]: qHTS of pediatric cancer cell lines to identify multiple opportunities for drug repurposing: Primary screen for control Hh wild type fibroblast cells (AID 1347106). Further: nearly all actives have a fitted effect of over 55% in size. The essentials:
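Cells (500-1,000/well) in growth media were settled 5 h at 37 degrees C, then given compounds for 48 h. Viability was read as CellTiter-Glo luminescence. Primary runs used MIPE at 11 points (0.78 nM-46 µM) and NPC at 8 points (0.59 nM-46 µM); follow-ups used 11 points.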

Assay [14] in a line: qHTS of pediatric cancer cell lines to identify multiple opportunities for drug repurposing: Primary screen for Rh41 cells (AID 1347108). Further: nearly all actives have a fitted effect of over 70% in size. The essentials: as §1
Assay [15] can be described thus: qHTS of pediatric cancer cell lines to identify multiple opportunities for drug repurposing: Confirmatory screen for NB1643 cells (AID 1347109). Further: nearly all actives have a fitted effect of over 45% in size. The method in brief: as §2
Assay [16] in a line: qHTS of pediatric cancer cell lines to identify multiple opportunities for drug repurposing: Confirmatory screen for A673 cells (AID 1347110). Further: nearly all actives have a fitted effect of over 65% in size. The essentials:
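A673 cells at 500-1,000 cells/well were dosed 5 h after plating, in dilution series up to 46 uM final; primary runs used 8 or 11 points and confirmatory runs used 11 points. Viability was read by CellTiter-Glo luminescence after 48 h, against DMSO and 2.3 uM bortezomib controls.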

The nature of assay [17]: qHTS of pediatric cancer cell lines to identify multiple opportunities for drug repurposing: Confirmatory screen for SK-N-MC cells (AID 1347111).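 Further: cells exposed to compound for 48 h before the readout; nearly all actives have a fitted effect of over 70% in size.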 The method in brief: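 SK-N-MC cells at 500-1,000 cells/well in growth media were pre-incubated 5 h, then exposed to compounds at 11-point dilutions for 48 h at 37 degrees C, 5% CO2. Viability was read as CellTiter-Glo luminescence.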

Assay [18] is described as follows: qHTS of pediatric cancer cell lines to identify multiple opportunities for drug repurposing: Confirmatory screen for BT-12 cells (AID 1347112). Further: nearly all actives have a fitted effect of over 55% in size. The essentials: as §2
The nature of assay [19]: qHTS of pediatric cancer cell lines to identify multiple opportunities for drug repurposing: Confirmatory screen for LAN-5 cells (AID 1347113). Further: nearly all actives have a fitted effect of over 65% in size. The method in brief:
as §2

The nature of assay [20]: qHTS of pediatric cancer cell lines to identify multiple opportunities for drug repurposing: Primary screen for Rh30 cells (AID 1347107). Further: nearly all actives have a fitted effect of over 75% in size. The essentials:
as §2

Records with an inconclusive call do not appear. Calls of active or inactive are those of the source. The call rests on the fitted dose curve; in most records, active means well fitted curve in the direction sought with a large enough effect; inconclusive means small, poorly fitted or top-dose-only effect, or another doubt; inactive means no such curve, though single readings can be large; an effect the other way counts as inactive or inconclusive.
Potency means the concentration at half of the fitted maximal effect.

Take `CNC(=O)c1ccc(Nc2cc(Nc3ccccc3S(=O)(=O)C(C)C)c3cc[nH]c3n2)nc1`: the Potency in [1] is 7.69 µM (active); in assay [2] it was 1.48 µM (active); in [3] it was 18.7 µM (active); in assay [4], 1.66 µM (active); in assay [5] it was 4.82 µM (active); in assay [6] it was 5.26 µM (active). Further, the Potency in [7] is 0.0935 µM (active); in assay [8], 4.85 µM (active); in assay [9], 9.35 µM (active); in assay [10], 0.544 µM (active); in assay [11] it was 5.9 µM (active); in assay [12], 5.9 µM (active). The Potency in assay [14] was 5.9 µM (active); in [15] it was 1.47 µM (active); in assay [16] it was 1.17 µM (active); in assay [17], 2.61 µM (active); in assay [18], 13.1 µM (active); in [19], 2.93 µM (active). Besides, in assay [13], the Potency entry was “inactive”.

With `O=C1c2cccc(O)c2C(=O)c2c(O)cc(CO)cc21`, the Potency result in assay [1], in assay [2], in assay [3], in assay [4], in assay [5] and in [7] was “inactive” throughout. Further, the Potency result in assay [8], in assay [9], in [10], in [12], in assay [13] and in assay [20] was “inactive” in each case. Also, the Potency entry in assay [14] was “inactive”. Further, the Potency in assay [6] is 26.4 µM (active).

For `CN(C)c1ccc(C(=O)NCCCCCCC(=O)NO)cc1`, the Potency is 0.153 µM (active) in [1]; 0.469 µM (active) in assay [2]; 1.18 µM (active) in [3]; 0.118 µM (active) in assay [4]; 2.41 µM (active) in [5]; 0.296 µM (active) in assay [6]. In addition, the Potency in assay [7] was 0.132 µM (active); in assay [8] it was 1.53 µM (active); in assay [9] it was 0.0935 µM (active); in assay [10], 0.344 µM (active); in assay [11], 2.09 µM (active); in assay [12] it was 2.35 µM (active). Further, the Potency in [13] was 3.72 µM (active); in assay [20], 2.35 µM (active); in assay [14], 0.935 µM (active); in [15] it was 1.17 µM (active); in assay [16], 1.85 µM (active); in assay [17], 1.04 µM (active). Further, the Potency in [18] is 13.1 µM (active); in assay [19], 1.85 µM (active).

On to `Cc1onc(-c2ccccc2)c1C(=O)N[C@@H]1C(=O)N2[C@@H](C(=O)O)C(C)(C)S[C@@H]12`, for which the Potency result in assay [1], in assay [2], in [3], in [4], in assay [5] and in assay [6] was “inactive” throughout. Moreover, the Potency result in [7], in assay [8], in assay [9], in [10], in [12] and in assay [13] was “inactive” each time. Moreover, in assay [20], the Potency result was “inactive”.

For the compound `CCOC(=O)C=C[C@H](C[C@@H]1CCNC1=O)NC(=O)[C@@H](CC(=O)[C@@H](NC(=O)c1cc(C)on1)C(C)C)Cc1ccc(F)cc1`, the Potency result in [1], in assay [2], in [3], in [4], in [5] and in assay [6] was “inactive” in each case. Further, the Potency entry in [7], in assay [8], in [9], in assay [10], in assay [11] and in assay [12] was “inactive” throughout. In addition, the Potency entry in assay [13], in assay [20] and in [14] was “inactive” each time.

As for `O=C(O)C=Cc1ccc(Cn2ccnc2)cc1`, the Potency result in [1], in assay [2], in assay [3], in assay [4], in assay [5] and in [6] was “inactive” in each case. Besides, the Potency result in [7], in assay [8], in assay [9], in assay [10], in assay [11] and in assay [12] was “inactive” throughout. Further, the Potency result in assay [13], in [20] and in [14] was “inactive” throughout.
